The record followed here is PubChem BioAssay (EPA / NIEHS).

SMILES strings stand for the structures. Results filed as inconclusive are left out. Active and inactive are the calls of the source. How the source made its calls: active means hit-call score of the fitted dose curve at least 0.9, where 1 is the maximum; inconclusive means response in the unintended direction; inactive means score below 0.9.

Experiment [1] has as its target Cellular tumor antigen p53 (Homo sapiens) (UniProt P04637). In words: TOX21_p53_BLA_p2_ratio: Tox21 HCT-116 p53 Agonism Beta-lactamase Assay, Ratio, Phase 2 (AID 2283592). The method, boiled down:
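In this cell-based reporter format, HCT116 cells were dosed with chemicals delivered from DMSO by 217-fold dilution and incubated 16 h at 37C. Emission at 460 and 530 nm after 2 h CCF4-AM loading provided the ratio, fitted upward versus DMSO.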

A short description of experiment [2]: TOX21_p53_BLA_p3_viability: Viability Assessment in the Tox21 HCT-116 p53 Agonism Beta-lactamase Assay, Phase 3 (AID 2283593).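 Further: cells exposed to compound for 16 h before reading.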 The method, boiled down: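 HCT-116 cells (4000/well) rested 5 h at 37C, then got DMSO compounds by pin tool (217-fold dilution) for 16 h at 37C, 5% CO2. After the bla read, CellTiter-Glo was added and luminescence read at 30 min, room temperature.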

Experiment [3] has as its target Cellular tumor antigen p53 (Homo sapiens) (UniProt P04637). In words: TOX21_p53_BLA_p3_ratio: Tox21 HCT-116 p53 Agonism Beta-lactamase Assay, Ratio, Phase 3 (AID 2283596). The method, boiled down: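 HCT116 p53-bla cells (4000/well) given compound in DMSO (217-fold dilution) after 5 h, incubated 16 h at 37C. CCF4-AM substrate 2 h at room temperature; 460/530 nm emission ratio, gain fitted against DMSO.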

The nature of experiment [4]: TOX21_p53_BLA_p4_viability: Viability Assessment in the Tox21 HCT-116 p53 Agonism Beta-lactamase Assay, Phase 4 (AID 2283597).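 Further: hits lower the luminescence signal meaning cytotoxicity.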 The method, boiled down: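 We seeded HCT116 p53 reporter cells at 4000/well and waited 5 h. We then added compounds in DMSO at a 217-fold dilution and incubated for 16 h. Viability was read as CellTiter-Glo luminescence after 30 min at RT.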

Experiment [5] has as its target Cellular tumor antigen p53 (Homo sapiens) (UniProt P04637). In words: TOX21_p53_BLA_p5_ratio: Tox21 HCT-116 p53 Agonism Beta-lactamase Assay, Ratio, Phase 5 (AID 2283599). The gist of the method: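 HCT-116 cells carrying a p53-inducible beta-lactamase reporter were seeded at 4000 cells/well and dosed after 5 h with compound in DMSO (217-fold dilution). After 16 h at 37C, CCF4-AM substrate was added for 2 h, and the 460/530 nm emission ratio was scored as gain-of-signal versus DMSO.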

A short description of experiment [6]: TOX21_p53_BLA_p5_viability: Viability Assessment in the Tox21 HCT-116 p53 Agonism Beta-lactamase Assay, Phase 5 (AID 2283600). The gist of the method:
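Compounds, pinned from DMSO at 217-fold dilution, were left on the cells for 16 h. The viability endpoint was ATP content measured by CellTiter-Glo luminescence, where falling signal reflects cytotoxicity.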

In experiment [7] the target is Cellular tumor antigen p53 (Homo sapiens) (UniProt P04637). The experiment can be described thus: TOX21_p53_BLA_p4_ratio: Tox21 HCT-116 p53 Agonism Beta-lactamase Assay, Ratio, Phase 4 (AID 2283601). The method, boiled down: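 HCT116 cells carrying an inducible beta-lactamase reporter were plated at 4000 cells/well, rested 5 h, then exposed to compounds in DMSO (217-fold dilution) for 16 h at 37C. CCF4-AM substrate was loaded 2 h at room temperature; 460/530 nm emission ratio scored gain-of-signal versus DMSO.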
Cellular tumor antigen p53 (Homo sapiens), sequence (P04637 whole entry, looked up): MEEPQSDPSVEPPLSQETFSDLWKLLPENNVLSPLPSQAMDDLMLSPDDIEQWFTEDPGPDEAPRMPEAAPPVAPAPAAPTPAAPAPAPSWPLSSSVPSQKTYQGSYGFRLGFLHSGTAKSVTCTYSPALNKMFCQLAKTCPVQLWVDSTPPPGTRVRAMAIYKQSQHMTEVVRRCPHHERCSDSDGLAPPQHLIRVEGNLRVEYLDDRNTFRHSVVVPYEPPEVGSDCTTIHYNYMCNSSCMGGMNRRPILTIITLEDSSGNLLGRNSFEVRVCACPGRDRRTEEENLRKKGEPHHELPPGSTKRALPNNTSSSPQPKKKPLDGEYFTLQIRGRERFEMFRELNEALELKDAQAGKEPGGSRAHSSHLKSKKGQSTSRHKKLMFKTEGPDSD

For experiment [8], the target named is Thyroid hormone receptor alpha (Rattus norvegicus) + Thyroid hormone receptor beta (Rattus norvegicus) (UniProt P18113+P63059). The experiment can be described thus: TOX21_TR_LUC_GH3_Antagonist_Followup: Tox21 GH3 Thyroid Hormone Receptor Antagonism Luciferase Follow-Up Assay (AID 2283942). The gist of the method:
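Rat pituitary GH3 cells with a TRα/TRβ-driven luciferase reporter, 5 h attachment, then 15 concentrations (92 uM to 5nM final) plus 1.0 nM T3 agonist, 24 h at 37C/5% CO2. ONE-Glo luminescence; signal change fitted against DMSO baseline.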

The target in experiment [9] is THRB (gene 7068) (UniProt P10828). In words: TOX21_TRB_BLA_Antagonist_Followup_ratio: Tox21 Thyroid Hormone Receptor beta Antagonism Beta-lactamase (BLA) Follow-Up Assay, Ratio (AID 2283958). The gist of the method: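 HEK293T TRb-bla (GAL4 DBD + hTRβ LBD), 2% cs-FBS phenol red-free DMEM, 5 h attach; cpds 11-pt triplicate, 18 h 37C; CCF4-AM 2 h RT; 460/530 ratio vs DMSO; CellTiter-Glo viability same wells.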
THRB (gene 7068), sequence (P10828 whole entry, looked up, the tested form may be a part): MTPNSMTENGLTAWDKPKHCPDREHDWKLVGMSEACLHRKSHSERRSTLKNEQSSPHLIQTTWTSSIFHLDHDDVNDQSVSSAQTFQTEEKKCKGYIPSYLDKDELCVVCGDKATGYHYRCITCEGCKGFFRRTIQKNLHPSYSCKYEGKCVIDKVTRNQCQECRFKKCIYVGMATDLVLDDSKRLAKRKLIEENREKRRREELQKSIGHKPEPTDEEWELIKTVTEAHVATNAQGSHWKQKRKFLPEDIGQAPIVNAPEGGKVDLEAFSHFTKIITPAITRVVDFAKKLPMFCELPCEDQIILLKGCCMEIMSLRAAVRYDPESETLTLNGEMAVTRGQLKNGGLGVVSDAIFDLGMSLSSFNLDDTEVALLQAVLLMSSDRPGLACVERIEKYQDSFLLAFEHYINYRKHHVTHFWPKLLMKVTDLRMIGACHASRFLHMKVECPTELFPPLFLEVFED

Experiment [10] has the same target. In words: TOX21_TRB_COA_Antagonist_Followup_ratio: Tox21 Thyroid Hormone Receptor beta Antagonism through Coactivator Recruitment Follow-Up Assay, Ratio (AID 2283967). The method, boiled down: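 Cell-free TR-FRET coactivator recruitment with GST-tagged TRβ LBD (5.0 nM) and fluorescein-labeled SRC-2 peptide (200 nM) detected by terbium anti-GST antibody (2 nM). The 520:495 nm emission ratio was normalized to DMSO (0%) and T3 (100%).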

A short description of experiment [11]: TOX21_TR_RXR_BLA_Antagonist_Followup_viability: Viability Assessment in the Tox21 Thyroid Hormone Receptor beta Retinoid X Receptor alpha (RXRa) Antagonism Beta-lactamase (BLA) Follow-Up Assay (AID 2283979). The gist of the method: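 RXRa-UAS-bla HEK293T cells seeded 2,500/well in phenol red-free DMEM with 2% charcoal-stripped FBS, attached 5 h, then exposed to compounds at 11 concentrations in triplicate for 16 h at 37C/5% CO2. Viability read by CellTiter-Glo ATP luminescence; bidirectional fit versus DMSO.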

Turning to `C[C@]12CC[C@H]3[C@@H](CCC4=C(Cl)C(=O)CC[C@@]43C)[C@@H]1CC[C@@H]2O`, the result in experiment [1], in experiment [2], in experiment [3], in experiment [4], in [5] and in [6] was inactive. Moreover, the result (in [7]; in experiment [8]; in the experiment with THRB (gene 7068) [9]; with THRB (gene 7068) [10]; in experiment [11]) was inactive.

Take `C[C@]12CC[C@H](OS(=O)(=O)O)CC1=CC[C@@H]1[C@@H]2CC[C@]2(C)C(=O)CC[C@@H]12`: the result in [1], in experiment [2], in experiment [3], in experiment [4], in [5] and in [6] was inactive. Also, the outcome in [7] was inactive.

Turning to `CCCCN(N=O)C(=N)N[N+](=O)[O-]`, the AC50 in experiment [1] is 57 µM (active); in experiment [3] it was 56.4 µM (active); in experiment [5], 55.2 µM (active); in experiment [7], 40.7 µM (active). The outcome in [2] and in experiment [6] was inactive.

As to `ClC=CCCl`, the result in experiment [1], in experiment [2], in experiment [3], in experiment [4], in [5] and in experiment [7] was inactive.

Consider `CCCC1CCCCN1` (stereo not drawn), for which the result in [1], in experiment [2], in experiment [3], in experiment [4], in [5] and in experiment [7] was inactive.

With `ClC=CCl`, the outcome in [1], in experiment [2], in experiment [3], in experiment [4], in [5] and in [6] was inactive. Moreover, the outcome in experiment [7] was inactive.
